Consider 40 compounds from PubChem BioAssay (NCI).

Compounds without any hit were thinned out: in the full panel of roughly 83,000, 20% have a hit.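 For each line, cells grew in 96-well plates with the test compound present at a single concentration for 48 hours.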 A number with no mark means an inactive call. Active and inactive are the calls of the source. How the source made its calls: active means growth percent below 10; inactive means the rest.

One assay deals with COLO 205 colon. Kind of assay: NCI-60 one-dose screen, 48 h (100 = growth as untreated, 0 = no growth, -100 = all killed). The following applies: 10 µM.
In the case of `Clc1ccc(SSC(Cl)(Cl)Cl)cc1`, the growth was 114%.
Turning to `[O]=[Sn]([CH]1CCCCC1)[CH]1CCCCC1`, the growth was -89.9% (active).
Still for that read-out and setting: the value for `ClCCN(CCCl)c1nc(Cl)c(C2CC(c3ccccc3)=NN2c2ccccc2)s1` (stereo not drawn) was 95.3%.
Consider `Cc1ccccc1O`, for which the growth was 105%.
On the same count and under the same terms, the figure for `O=[N+]([O-])c1ccccc1N1CCNCC1` is 104%; for `CC(=O)Nc1ccc(C=C2C(=O)NC(=O)NC2=O)cc1` it is 106%.

The subject of another assay is DU-145 prostate. The description is as above. Conditions: 10 µM unless noted.
With `ClCCN(CCCl)C(c1ccccc1)c1ccc(Cl)cc1` (stereo not drawn), the growth is 69.5%.
In the case of `CCCCn1cc(C(=O)/C(C#N)=C/c2cc3ccccc3nc2Cl)c2cc(OC)ccc21`, the growth was 104%.
Consider `CCCCNCCc1ccccn1`, for which the growth was 113%.
Same read-out and setting: the figure for `CC(=O)C1C(=O)N(C)C(=O)N(C)C1=O` is 111%; for `CC1(C)N=C(N)N=C(N)N1c1cccc(C(=O)Nc2cccc(S(=O)(=O)F)c2)c1` it is 114%; for `C[C@]12CC[C@@H]3C4=C(CC[C@H]3[C@@H]1CC[C@@H]2O)CC(=O)CC4` it is 116%.
Same read-out and setting: the value for `Oc1ccccc1OB(Oc1ccccc1O)N(CCCl)CCCl` was 86.9%; that for `NC(Cc1ccc2c(c1)OCO2)c1ccc2c(c1)OCO2` (stereo not drawn) was 116%; that for `COc1ccc(-c2ccc(OC)c(OC)c2OC)cc1` was 13.8%.
Consider `CC[C@@]1(C2O[C@@H](C3O[C@@](O)(CC)[C@H](C)C[C@@H]3C)C[C@@H]2C)CC[C@H]([C@]2(C)CCC3(C[C@H](O)[C@@H](C)[C@@H]([C@H](C)[C@@H](OC)[C@H](C)C(=O)O)O3)O2)O1` (stereo partly drawn), for which the growth is 44.9%.
Turning to `CC1(C)N=C(N)N=C(N)N1c1ccc(CCCCc2ccc(S(=O)(=O)F)cc2)c(Cl)c1`, the growth is 30.6%.
For `COc1ccc(C2=NN(c3ccccc3)C(c3sc(N(CCCl)CCCl)nc3Cl)C2)cc1` (stereo not drawn), the growth is 106%.
`N#CC1c2ccccc2C=CN1C(=O)c1ccc(N(CCCl)CCCl)cc1` (stereo not drawn): the growth is 111%.
On the same count and under the same terms, the figure for `CSc1ccccc1NP1(=O)OCC(C)([N+](=O)[O-])CO1` (stereo not drawn) is 109%.
In the case of `Cc1ccc(N)cc1[As]=[As]c1cc(N)ccc1C` (stereo not drawn), the growth is -40.6% (active).
In the case of `C/C(=N/OC(=O)N(C)C)c1cc(Cl)ccc1Cl`, the growth was 105%.
Still for that read-out and setting: the figure for `CCC(C)[C@H]1O[C@]2(C=C[C@@H]1C)C[C@@H]1C[C@@H](C/C=C(\C)[C@@H](OC3C[C@H](OC)C(O[C@H]4C[C@H](OC)[C@@H](O)[C@H](C)O4)[C@H](C)O3)[C@@H](C)/C=C/C=C3\CO[C@@H]4[C@H](O)C(C)=C[C@@H](C(=O)O1)[C@]34O)O2` (stereo partly drawn) is 11.4%.
In the case of `CC1(C)N=C(N)N=C(N)N1c1ccc(CCCCc2ccc(S(=O)(=O)F)cc2)cc1`, the growth is 31.8%.
On to `Cc1ccc(C(=O)C2CN(C)CCC2(O)c2ccc(C)cc2)cc1` (stereo not drawn), for which the growth is 117%.
For `O=S(=O)(O)c1ccc(-c2ccc([As](=O)(O)O)cc2)cc1`, the growth was 110%.
Still for that read-out and setting: the figure for `O=C1NC(=O)C(CN2C(=O)C3(c4ccccc42)[C@H](Cl)C(=O)N3c2ccccc2)C(=O)N1` (stereo partly drawn) is 102%.
As for `O=[N+]([O-])c1cc([N+](=O)[O-])c(Cl)c(Cl)c1Cl`, the growth is -27.2% (active).
Still for that read-out and setting: the value for `C=CCC1(CC)C(=O)NC(=S)NC1=O` was 103%; that for `C/C(=N/OC(=O)N(C)C)c1ccc(Cl)cc1Cl` was 109%.
As to `CCC[CH2][Sn]([CH2]CCC)([CH2]CCC)[O]C(=O)CC`, the growth is -97.7% (active).
Same read-out and setting: the figure for `O=C(NCc1ccc([N+](=O)[O-])cc1)Nc1ccc(S(=O)(=O)F)cc1` is 102%.
Same read-out and setting: the value for `n1nc(-c2nonc2-c2nn[nH]n2)n[nH]1` was 103%; that for `CNC(=O)Oc1ccccc1-c1ccccc1` was 106%; that for `CC1(C)N=C(N)N=C(N)N1c1ccc(OCCCCOc2ccc(S(=O)(=O)F)cc2)c(Cl)c1` was 24.6%.
As for `CCCCOC(=O)c1ccccc1C(=O)O.CCCCOC(=O)c1ccccc1C(=O)O.[Cu+2]`, the growth is 113%.
As for `O=[N+]([O-])c1ccc2cnn(CSP(=S)(c3ccccc3)c3ccccc3)c2c1`, the growth is 105%.
Regarding `NC(=O)C(Cl)Cl`, the growth is 108%.
On to `CCN(CC)c1ccc(C=C2C(=O)NC(=S)NC2=O)cc1`, for which the growth was 98.8%.
With `Clc1ccc(SSC(Cl)(Cl)Cl)cc1`, the growth is 114%.
Turning to `[O]=[Sn]([CH]1CCCCC1)[CH]1CCCCC1`, the growth is -98% (active).
The same measure, in the same setting: the value for `ClCCN(CCCl)c1nc(Cl)c(C2CC(c3ccccc3)=NN2c2ccccc2)s1` (stereo not drawn) was 99.7%; that for `CC(=O)C1CCC2C3CC=C4CC(OC(=O)Cc5ccc(N(CCCl)CCCl)cc5)CCC4(C)C3CCC12C` (stereo not drawn) was 86%.
As to `Cc1ccccc1O`, the growth is 120%.
On to `O=[N+]([O-])c1ccccc1N1CCNCC1`, for which the growth was 108%.
With `CC(=O)Nc1ccc(C=C2C(=O)NC(=O)NC2=O)cc1`, the growth is 124%.

For a further assay, the system named is K-562 leukemia. Described as above. Conditions: 10 µM unless noted.
As for `ClCCN(CCCl)C(c1ccccc1)c1ccc(Cl)cc1` (stereo not drawn), the growth was 42.6%.
Take `CCCCn1cc(C(=O)/C(C#N)=C/c2cc3ccccc3nc2Cl)c2cc(OC)ccc21`: the growth is 47.5%.
Regarding `CCCCNCCc1ccccn1`, the growth was 90.4%.
As to `CC(=O)C1C(=O)N(C)C(=O)N(C)C1=O`, the growth is 108%.
As for `CC1(C)N=C(N)N=C(N)N1c1cccc(C(=O)Nc2cccc(S(=O)(=O)F)c2)c1`, the growth was 118%.
For `C[C@]12CC[C@@H]3C4=C(CC[C@H]3[C@@H]1CC[C@@H]2O)CC(=O)CC4`, the growth was 96.9%.
For `Oc1ccccc1OB(Oc1ccccc1O)N(CCCl)CCCl`, the growth is 96.2%.
Regarding `NC(Cc1ccc2c(c1)OCO2)c1ccc2c(c1)OCO2` (stereo not drawn), the growth was 96.5%.
Still for that read-out and setting: the value for `COc1ccc(-c2ccc(OC)c(OC)c2OC)cc1` was 10.1%.
Regarding `CC1(C)N=C(N)N=C(N)N1c1ccc(CCCCc2ccc(S(=O)(=O)F)cc2)c(Cl)c1`, the growth was 13.1%.
For `COc1ccc(C2=NN(c3ccccc3)C(c3sc(N(CCCl)CCCl)nc3Cl)C2)cc1` (stereo not drawn), the growth was 64.1%.
As for `N#CC1c2ccccc2C=CN1C(=O)c1ccc(N(CCCl)CCCl)cc1` (stereo not drawn), the growth is 65.8%.
As to `CSc1ccccc1NP1(=O)OCC(C)([N+](=O)[O-])CO1` (stereo not drawn), the growth is 75.4%.
In the case of `Cc1ccc(N)cc1[As]=[As]c1cc(N)ccc1C` (stereo not drawn), the growth was -5.72% (active).
Still for that read-out and setting: the value for `C/C(=N/OC(=O)N(C)C)c1cc(Cl)ccc1Cl` was 104%; that for `CC1(C)N=C(N)N=C(N)N1c1ccc(CCCCc2ccc(S(=O)(=O)F)cc2)cc1` was 19.7%.
On the same count and under the same terms, the figure for `Cc1ccc(C(=O)C2CN(C)CCC2(O)c2ccc(C)cc2)cc1` (stereo not drawn) is 123%; for `O=S(=O)(O)c1ccc(-c2ccc([As](=O)(O)O)cc2)cc1` it is 101%.
With `O=C1NC(=O)C(CN2C(=O)C3(c4ccccc42)[C@H](Cl)C(=O)N3c2ccccc2)C(=O)N1` (stereo partly drawn), the growth was 65.5%.
As for `O=[N+]([O-])c1cc([N+](=O)[O-])c(Cl)c(Cl)c1Cl`, the growth was 13%.
With `C=CCC1(CC)C(=O)NC(=S)NC1=O`, the growth was 95.5%.
For `C/C(=N/OC(=O)N(C)C)c1ccc(Cl)cc1Cl`, the growth is 106%.
As for `CCC[CH2][Sn]([CH2]CCC)([CH2]CCC)[O]C(=O)CC`, the growth is -30.2% (active).
With `O=C(NCc1ccc([N+](=O)[O-])cc1)Nc1ccc(S(=O)(=O)F)cc1`, the growth was 93%.
On to `n1nc(-c2nonc2-c2nn[nH]n2)n[nH]1`, for which the growth is 106%.
Take `CNC(=O)Oc1ccccc1-c1ccccc1`: the growth was 99.6%.
For the compound `CC1(C)N=C(N)N=C(N)N1c1ccc(OCCCCOc2ccc(S(=O)(=O)F)cc2)c(Cl)c1`, the growth was 16.8%.
On to `CCCCOC(=O)c1ccccc1C(=O)O.CCCCOC(=O)c1ccccc1C(=O)O.[Cu+2]`, for which the growth was 96.2%.
On to `O=[N+]([O-])c1ccc2cnn(CSP(=S)(c3ccccc3)c3ccccc3)c2c1`, for which the growth was 19%.
Still for that read-out and setting: the value for `NC(=O)C(Cl)Cl` was 100%; that for `CCN(CC)c1ccc(C=C2C(=O)NC(=S)NC2=O)cc1` was 78%; that for `Clc1ccc(SSC(Cl)(Cl)Cl)cc1` was 112%.
For `[O]=[Sn]([CH]1CCCCC1)[CH]1CCCCC1`, the growth is -8.85% (active).
Turning to `ClCCN(CCCl)c1nc(Cl)c(C2CC(c3ccccc3)=NN2c2ccccc2)s1` (stereo not drawn), the growth is 68.3%.
Still for that read-out and setting: the value for `Cc1ccccc1O` was 119%; that for `O=[N+]([O-])c1ccccc1N1CCNCC1` was 91.7%.
With `CC(=O)Nc1ccc(C=C2C(=O)NC(=O)NC2=O)cc1`, the growth is 104%.
